# Assay outcomes from PubChem BioAssay.
# Most compounds without a hit are left out; they make up all but 2.3% or so of the library.
# EBNA-1 inh = EBNA-1 DNA-binding inhibitors, primary screen, biochemical, fluorescence polarization; inhibition, % at 14.8 µM; 300,000 tested, 0.34% active; in the data active = inhibition above about 28%
# ZTA DNA inh = blocks Epstein-Barr virus ZTA, an EBNA-1 counter-screen. ZTA-DNA binding, fluorescence polarization. inhibition, % at 11 µM. 320,000 tested, 0.15% active. AID 2234; in the data active = inhibition above about 33%
# MsrA inhibitor = bovine MsrA enzyme inhibitors, primary screen, biochemical, absorbance, HTS; AID 651718, 2012; inhibition, % at 15.5 µM; purified bovine MsrA, absorbance read-out; 360,000 tested, 0.75% active; in the data active = inhibition above about 4.5%;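 note: 0% = vehicle wells with enzyme and 100% = reference inhibitor wells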
# PP5 inh = PP5 phosphatase inhibitors, primary screen, biochemical, fluorescence; Serine/threonine-protein phosphatase 5 (Homo sapiens), P53041; purified PP5c, OMFP substrate fluorescence; inhibition, % at 6.7 µM; 320,000 tested, 0.18% active;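 active = inhibition above the campaign's mean inhibition across all tested compounds plus 3 SD, cut at about 9.5% in these data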;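 note: 0% = DMSO only and 100% = 100 µM cantharidin control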
# Target sequence (P53041 whole entry, looked up): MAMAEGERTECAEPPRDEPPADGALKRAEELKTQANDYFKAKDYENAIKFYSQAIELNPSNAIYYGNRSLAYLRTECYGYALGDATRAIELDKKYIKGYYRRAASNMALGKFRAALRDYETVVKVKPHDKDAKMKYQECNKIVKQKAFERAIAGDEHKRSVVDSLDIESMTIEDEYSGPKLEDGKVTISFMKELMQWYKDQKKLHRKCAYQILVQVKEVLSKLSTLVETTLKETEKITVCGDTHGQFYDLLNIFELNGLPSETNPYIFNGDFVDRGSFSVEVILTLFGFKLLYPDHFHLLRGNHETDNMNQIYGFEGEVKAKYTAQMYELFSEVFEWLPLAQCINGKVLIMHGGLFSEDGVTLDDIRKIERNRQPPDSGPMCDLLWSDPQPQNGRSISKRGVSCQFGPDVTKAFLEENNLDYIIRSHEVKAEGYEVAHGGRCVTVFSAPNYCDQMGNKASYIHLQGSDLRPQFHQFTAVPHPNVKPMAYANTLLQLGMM
# PP1 counter = PP1-alpha phosphatase inhibitors, primary screen, counter-screen for PP5 inhibitor project, biochemical, fluorescence, OMFP substrate, single point. Serine/threonine-protein phosphatase PP1-alpha catalytic subunit (Homo sapiens), P62136. purified PP1alpha. inhibition, % at 6.7 µM. 320,000 tested, 0.9% active. AID 2235, 2010;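 active = inhibition above the mean inhibition of all tested compounds plus 3 SD, computed separately for each screening campaign, cut at about 15% in these data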
# bovine MsrA act = bovine MsrA enzyme activators, primary screen, biochemical, absorbance, HTS; Methionine sulfoxide reductase A (Bos taurus); purified bovine MsrA, absorbance read-out; activation, % at 10.6 µM; 360,000 tested, 0.3% active; in the data active = activation above about 7.5%;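 note: 0% = vehicle and 100% = reference activator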
# EBNA-1 confirm = EBNA-1 DNA-binding inhibitors, retest, confirmation, biochemical, fluorescence polarization, triplicate. shares compounds with EBNA-1 inh. Recombinant EBNA-1 DBD, Cy5-DNA fluorescence polarization. inhibition, % at 14.8 µM. 830 tested, 35% active. AID 2292, 2010;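 active = mean inhibition across replicates above a set limit taken from the earlier primary screen, cut at about 28% in these data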;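 note: plate controls were EBNA-1 protein with DMSO for no effect and wells lacking EBNA-1 for full effect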
# ZTA DNA inh trip = EBV Zta DNA binding inhibitors, counter-screen for EBNA-1 inhibitor project, biochemical, fluorescence polarization, triplicate; shares compounds with EBNA-1 inh; Zta-ZRE DNA binding, Cy5 fluorescence polarization; inhibition, % at 11.1 µM; 830 tested, under 10 active;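 active = mean inhibition over triplicates above a set limit taken from the primary EBNA-1 screen, cut at about 37% in these data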;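 note: purified full length Zta protein with Cy5 labeled ZRE DNA probe; 0% = Zta with DMSO and 100% = wells lacking Zta protein; inhibitors lower polarization by freeing the labeled DNA probe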
# The depositor's hits bear a star; · = not tested or not shown.
SMILES,EBNA-1 inh,ZTA DNA inh,MsrA inhibitor,PP5 inh,PP1 counter,bovine MsrA act,EBNA-1 confirm,ZTA DNA inh trip
O=C(NCC(F)(F)F)Nc1cccnc1,80*,-7,2,2,-3,-4,3,2
COc1ccccc1N(C)S(=O)(=O)c1ccc(C(=O)NC2=NCCS2)cc1,45*,0,-2,0,-3,-4,2,7
O=C1/C(=C/c2ccc(N3CCCC3)cc2)NC(=S)N1C1CC1,-6,9,2,4,-1,-1,·,·
O=C(Nc1cccc(NC(=O)c2ccc(F)cc2)c1)c1ccc(F)cc1,28*,8,0,-1,-3,-2,10,2
Cc1ccc(NC(C)C(=O)N/N=C/c2c[nH]c3ccccc23)cc1 (stereo unspecified),-2,-18,0,1,4,-4,·,·
Cc1ccc(-n2ncc3c(SCc4ccccn4)ncnc32)c(C)c1,-9,-11,-1,1,2,-8,·,·
COC(=O)C1C=CC(OC2OC(COC(C)=O)C(OC(C)=O)C(OC(C)=O)C2OC(C)=O)n2c(=O)n(-c3ccccc3)c(=O)n21 (stereo unspecified),·,·,0,·,·,-7,·,·
O=C(CC[C@H]1O[C@@H](n2ccc(=O)[nH]c2=O)[C@H](O)[C@@H]1O)N[C@H](Cc1ccccc1)C(=O)NCc1cccs1,·,·,0,·,·,-6,·,·
Cc1ccc(S(=O)(=O)/N=C(\N)Nc2nc(C)c3ccc(C)cc3n2)cc1,37*,8,-1,2,-1,-2,15,-1
COc1ccc(C)cc1NC(=O)CN(C)S(=O)(=O)c1ccc2c(c1)CC(C)N2C(C)=O (stereo unspecified),2,4,-1,-2,-1,-1,·,·
Oc1ccc(N=Nc2ccccc2C(F)(F)F)c2cccnc12,95*,5,1,0,10,-3,-1,2
CCOc1ccc2nc(SC3CC(=O)N(c4ccccc4)C3=O)sc2c1 (stereo unspecified),33*,2,·,2,-1,0,1,-1
COc1ccc(NC(=O)c2cccc(NC(=O)c3ccccc3)c2)cc1,68*,-13,0,-2,2,-8,-5,-4
COc1ccc(S(=O)(=O)N2CCCCC2)cc1NC(=O)[C@@H]1CCCN1C(=O)c1cccs1,·,5,0,1,0,-12,·,·
Cc1ccc2[nH]c(=O)c(CN(Cc3cccs3)C(=S)NCC3CCCO3)cc2c1 (stereo unspecified),44*,9,-1,4,3,-1,17,-5
COc1ccccc1NC(=S)N(Cc1ccco1)Cc1cc2cc(C)ccc2[nH]c1=O,42*,-22,0,-8,-9,-3,-2,-13
CC(/C=C1\SC(=S)N(CCC(=O)Nc2ccc(O)cc2)C1=O)=C\c1ccccc1,34*,-5,2,2,15*,-5,10,-6
COc1ccc(N2CCN(C(=O)COC(=O)[C@@H](NC(=O)c3c(F)cccc3F)C(C)C)CC2)cc1,·,·,0,·,·,3,·,·
NS(=O)(=O)c1ccc(N=Nc2c(=O)[nH]n3c(=O)c4c([nH]c23)CCCC4)cc1,-9,15,2,3,4,-3,·,·
Nc1nc(-c2ccc3c(c2)CCCC3)cs1,53*,-17,0,4,1,-2,7,-6
Cc1ccc2nc3c(c(C(=O)OC4CCOC4=O)c2c1)CCCC3 (stereo unspecified),30*,0,1,0,-1,-1,6,6
CC(=O)NC1=C(N(C)C2CCS(=O)(=O)C2)C(=O)c2ccccc2C1=O (stereo unspecified),0,-14,0,8,-1,-1,·,·
COc1ccc(N2CC(C(=O)Nc3ccc([N+](=O)[O-])cc3Br)CC2=O)cc1 (stereo unspecified),2,-1,0,1,0,-5,·,·
CCOP(=O)(OCC)C(NC(=O)Nc1ccc(Cl)cc1)C(N)=O (stereo unspecified),10,-5,0,1,2,2,·,·
O=C(CSc1nc2nc(-c3cccs3)cc(C(F)(F)F)c2c(=O)[nH]1)Nc1c(F)c(F)c(F)c(F)c1F,9,12,2,3,5,-7,·,·
SMILES,EBNA-1 inh,ZTA DNA inh,MsrA inhibitor,PP5 inh,PP1 counter,bovine MsrA act,EBNA-1 confirm,ZTA DNA inh trip
COc1ccccc1Nc1ncc(C(=O)Nc2ccc(OC)c(OC)c2)c2ccccc12,80*,1,1,0,2,-9,55*,4
O=C(COc1ccc(/C=N/NC(=O)c2ccccc2Br)cc1)Nc1ccccc1,-3,-1,0,2,4,-3,·,·
O=c1cc(-c2cc3ccccc3o2)c2cc(O)ccc2o1,4,10,·,1,3,-5,·,·
Cn1nc(C(=O)N2CCN(C(c3ccccc3)c3ccccc3)CC2)c2ccccc2c1=O,-5,17,1,-1,1,-2,·,·
CCc1ccc(S(=O)(=O)N2CCN(C(=O)c3cccnc3)CC2)cc1,8,6,0,0,0,-5,·,·
CC(=O)Nc1ccc(S(=O)(=O)Nc2nc3ccccc3nc2Nc2ccc(S(N)(=O)=O)cc2)cc1,-10,-4,3,3,2,-2,·,·
Cc1cc(N2CCOCC2)ccc1/C=C1\NC(=O)N(CC(=O)Nc2ccccc2C)C1=O,42*,12,0,-1,-1,-7,6,-5
Cc1ccnc(NS(=O)(=O)c2ccc(NC(=O)c3cc(-c4ccc(Br)cc4)nc4ccccc34)cc2)n1,32*,19,0,4,14,-5,0,-6
Cc1cc(C)nc(N/N=C/C2=C(N3CCOCC3)C(=C\c3ccc(Cl)cc3)/CC2)n1,1,8,1,2,2,-4,·,·
CCOC(=O)c1cnc(Nc2nc3ccccc3o2)nc1C,9,13,1,-3,-4,-1,·,·
Cc1occc1C(=O)/C(C#N)=C/c1ccc(O)c(Br)c1,2,-2,3,0,1,-7,·,·
Cc1cc(C)n(/N=C/c2ccccc2)c(=O)c1C#N,3,0,4,2,-4,-4,·,·
O=c1c2ccccc2nc(SCc2nc3ccccc3s2)n1Cc1ccco1,49*,-6,0,2,1,-2,4,6
NS(=O)(=O)c1ccc(NC(=S)Nc2ccn(Cc3cccc4ccccc34)n2)cc1,29*,-1,0,5,4,-9,34*,-4
COc1cccc(C(=O)N[C@H](C(=O)N2CCC[C@H]2C(=O)NCc2ccccc2)C2CCCCC2)c1,·,·,1,·,·,·,·,·
